Compound activity as filed in PubChem.
The list is not random: actives were taken first. Their share in the collection is about 2.2%.
AI-2 QS mod – Vibrio harveyi AI-2 quorum sensing modulators, primary screen, JMH597 strain, luminescence/OD600 ratio | Vibrio harveyi JMH597 AI-2 luminescence/OD600 ratio, 9 h; active compounds read low; strain lacks LuxN and CqsS sensors; 0 = neutral-control median | activity change, % at 7.5 µM | 0.4% of 300,000 active | AID 2094, 2009; in the data active = activity change below about -75%, passing the limit was not always enough; inconclusive = no clear call, values can overlap the other calls;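 also: luminescence divided by OD600 gain over 9 h not by final OD600 alone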
HIF act – HIF pathway transcriptional activators, primary screen, cell-based, U2OS HRE-luciferase, luminescence | U2OS HRE-luciferase reporter; normalized: DMSO 0%, desferrioxamine 100% | activation, % at 7.5 µM (by protocol) | 0.32% of 300,000 active;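 active = mean activation of at least 10% of the iron chelator positive control signal, with at least half of replicates also reaching 10%; inconclusive = mean and replicate majority disagree about reaching 10%; inactive = mean and most replicates under 10%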
CHT allo act – CHT positive allosteric modulators, primary screen, cell-based, membrane potential dye, choline EC20; CHT-expressing cells; active compounds read high; LV-AA mutant CHT in HEK293 cells; 0.49% of 310,000 active; B-score at 10 µM; High affinity choline transporter 1 (Homo sapiens), Q9GZV3; AID 488977, 2010;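 active = initial fluorescence not abnormally high and integrated response B-score, plate-corrected, over 3 SD above library mean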
Target sequence (Q9GZV3 whole entry, looked up): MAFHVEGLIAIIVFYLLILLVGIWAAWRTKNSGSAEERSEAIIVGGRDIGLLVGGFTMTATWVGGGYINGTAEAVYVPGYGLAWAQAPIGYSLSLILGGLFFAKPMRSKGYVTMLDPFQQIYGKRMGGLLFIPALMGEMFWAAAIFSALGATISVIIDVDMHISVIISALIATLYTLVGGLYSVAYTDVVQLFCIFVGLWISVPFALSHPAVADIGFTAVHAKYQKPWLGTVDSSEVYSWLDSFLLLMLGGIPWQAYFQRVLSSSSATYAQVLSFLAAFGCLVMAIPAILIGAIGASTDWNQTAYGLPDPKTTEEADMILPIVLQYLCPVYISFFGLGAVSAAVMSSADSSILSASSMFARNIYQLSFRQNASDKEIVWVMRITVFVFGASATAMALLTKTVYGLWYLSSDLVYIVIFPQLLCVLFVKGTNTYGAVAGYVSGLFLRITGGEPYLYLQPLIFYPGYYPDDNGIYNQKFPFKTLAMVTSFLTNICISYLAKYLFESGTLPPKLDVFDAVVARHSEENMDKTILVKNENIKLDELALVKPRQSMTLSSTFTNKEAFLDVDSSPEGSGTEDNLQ
Platelet DG rel – inhibitors of platelet dense granule secretion, primary screen, cell-based, MLPCN, human platelets; 0.22% of 300,000 active; AID 1663, 2009; inhibition, %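 (compounds screened at 7.5 µM in platelet-rich plasma)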; human platelet-rich plasma, SFLLRN dense granule ATP release, luminescence;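 active = mean replicate score, as percent of positive control, at or above 50; inconclusive = mean below 50 but at least one replicate at or above 50; inactive = mean and every replicate below 50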
VLA-4 inh – inhibition in human VLA-4 binding assay, primary screen, VLA-4 allosteric modulator project, MLPCN library, flow cytometry, VLA-4 expressing cells; 0.2% of 330,000 active; ligand binding flow cytometry; AID 2557, 2010; inhibition, % (about 7 µM as worked out from the volumes in the protocol); in the data active = inhibition above about 50%
CHT inh – inhibitors of human choline transporter CHT; High affinity choline transporter 1 (Homo sapiens), Q9GZV3; CHT-expressing cells, membrane potential dye, choline response; active compounds read low; B-score at 10 µM; 0.86% of 310,000 active; AID 488975, 2010;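 active = B-score over 3 SD under the library average, and starting fluorescence ratio not unusually high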;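 also: choline stimulus applied at its EC90 after an EC20 pre-addition; B-score computed on integrated fluorescence ratio after choline addition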
JMH597 growth rt – Vibrio harveyi growth inhibition, confirmation, counter-screen for AI-2 quorum sensing project, JMH597 strain, OD600 absorbance; shares compounds with AI-2 QS mod; 9 h; lacks LuxN and CqsS sensors; growth inhibition, % at 7.5 µM; 1% of 750 active; AID 2726, 2010;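 active = every replicate shows growth inhibition above 50%; inconclusive = at least half, but not all, replicates pass that cutoff; inactive = fewer than half of replicates pass it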
BB721 lum counter – luminescence inhibition in constitutive-on V. harveyi, confirmation, counter-screen for LuxS inhibitor project, strain BB721, luminescence readout. shares compounds with AI-2 QS mod. Vibrio harveyi BB721 luminescence, 9 h. inhibition, % at 7.5 µM. 95% of 750 active;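 active = inhibition above about 80% in every replicate, not just on average, limit read from the data; inconclusive = at least half of replicates past the limit, but not all; inactive = fewer than half of replicates past the limit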
BB721 growth – growth inhibition of V. harveyi BB721, confirmation, cytotoxicity control for AI-2 quorum sensing inhibitors, strain BB721, absorbance OD600 | growth inhibition, % at 7.5 µM | 3% of 750 active | Vibrio harveyi BB721 growth, 9 h | shares compounds with AI-2 QS mod;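 active = every replicate shows growth inhibition above 50%; inconclusive = at least half but not all replicates above 50% inhibition; inactive = under half of replicates above 50% inhibition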
JMH597 AI-2 mod – Vibrio harveyi AI-2 signaling luminescence modulation – JMH597 strain, confirmation; shares compounds with AI-2 QS mod; Vibrio harveyi JMH597 AI-2 quorum sensing luminescence, 9 h; luxN and CqsS knockout, AI-2 only; inhibition, % at 7.5 µM; 97% of 750 active; AID 2736, 2010;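 active = every replicate shows more than 75% inhibition of signal versus neutral control wells; inconclusive = half to three quarters of replicates exceed 75% inhibition; inactive = fewer than half of replicates exceed 75% inhibition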
Starred values were filed as active, the others as inactive; i = inactive; ? = inconclusive; / = no result given.

SMILES	AI-2 QS mod	HIF act	CHT allo act	Platelet DG rel	VLA-4 inh	CHT inh	JMH597 growth rt	BB721 lum counter	BB721 growth	JMH597 AI-2 mod
CC(OC(=O)/C=C/c1ccc2ccccc2n1)C(=O)N(C)c1ccccc1 (centres undefined)	/	/	/	/	20	/	/	/	/	/
COCCSc1nc2c(c(=O)[nH]c(=O)n2C)n1CCC(C)C	6	0	i	2	-16	i	/	/	/	/
CC1(C)Cc2c(sc3nc(=S)[nH]c(N)c23)CO1	-14	-27	i	2	5	i	/	/	/	/
Cn1c(N)c(C(=O)COC(=O)CCCOc2ccc(Cl)cc2Cl)c(=O)n(C)c1=O	-11	0	i	0	17	i	/	/	/	/
Clc1ccc2oc(SCc3cccnc3)nc2c1	-81*	-3	i	3	5	i	1	97*	15	96*
CC(C)(C)c1ccc(OCC(=O)N2CCN(c3ncccn3)CC2)cc1	-86*	0	i	8	9	i	0	93*	12	95*
Cc1ccc(CNC(=O)C2CCN(S(=O)(=O)c3cccnc3)CC2)cc1	?	/	i	1	5	i	29	93*	8	95*
COc1cccc(NC(=O)Cc2ccc3ccccc3c2)c1	-84*	-1	i	6	5	i	22	89*	14	92*
CN(C(=O)COC(=O)c1ccc2c(c1)OCO2)C1CCCCC1	/	/	/	/	14	/	/	/	/	/
Cc1nn2c(NCCCN3CCOCC3)c3c(nc2c1-c1ccccc1)CCC3	-3	1	i	-5	8	i	/	/	/	/
CCc1ccc2nc(NC(=O)CSCc3c(C)noc3C)sc2c1	-90*	3	i	3	28	i	11	94*	-109	96*
CC1(C)CC(=O)C=C(Nc2cc(-c3ccccc3)[nH]n2)C1	-79*	2	i	0	-5	i	0	90*	-12	94*
Cc1onc(-c2c(Cl)cccc2Cl)c1CO/N=C(\C#N)c1c(Cl)cccc1Cl	45	0	i	6	5	i	/	/	/	/
CCN(C(=O)c1cc2c(=O)n3ccccc3nc2n1C)C1CCCCC1	7	3	i	-7	8	i	/	/	/	/
Cc1ccc(CSc2nnc(-c3ccco3)o2)cc1	-82*	-1	i	1	17	i	35	96*	6	98*
Cc1cccc(OCCC(=O)Nc2ccc(F)c(Cl)c2)c1	-86*	0	i	3	-6	i	23	94*	32	95*
CN(C)S(=O)(=O)c1ccc(NC(=O)COc2ncnc3sccc23)cc1	-97*	0	i	-3	4	i	-2	100*	5	100*
CCOc1cc(/C=C2\SC(=S)N(NS(=O)(=O)c3ccccc3)C2=O)ccc1O	30	0	i	12	-76	i	/	/	/	/
Cc1sc2ncnc(OCC(=O)c3ccc(S(=O)(=O)N4CCCC4)cc3)c2c1C	-90*	0	i	1	2	i	?	98*	69*	99*
